Shown is part of a subset that was picked to be rich in hits.
TTR transcr act – TTR transcription activation, primary screen. SH-SY5Y TTR promoter Gaussia luciferase, luminescence; 100% = recombinant luciferase protein wells. activation, % at 16.7 µM. 92,000 compounds, 1.3% hits. AID 1117267;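 active = activation above the mean of all tested compounds plus 3 SD, cut at about 9.5% in these data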;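 also: cells exposed to compounds for one day before reading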
TTR inh HuH7 – HuH7 TTR transcription inhibition, counter-screen | shares compounds with TTR transcr act | HuH7 TTR promoter-Gaussia luciferase reporter, luminescence | inhibition, % at 16.7 µM | 1,100 compounds, 4% hits | AID 1117279;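 active = average inhibition above the solvent-only control wells' mean plus 3 SD, cut at about 15% in these data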;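 also: inhibitors lower well luminescence so higher value means more inhibition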
TTR up confirm – confirmation of human transthyretin transcription activators. 1,100 tested, under 10 active. shares compounds with TTR transcr act. SHSY5Y TTR promoter Gaussia luciferase, luminescence; 100% = purified Lucia enzyme wells, no cells. activation, % at 16.7 µM. AID 1117280;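 active = mean activation above a set limit taken from the earlier primary screen, cut at about 11% in these data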
Large screens that a line does not name were inactive (follow-up assays come after a bar, where shown).

COCCCNC(=O)c1ccc(Cn2c(=O)c3ccccc3n(Cc3ccc(C(C)C)cc3)c2=O)cc1	none
Cc1cccc(Oc2ccc(C(=O)NC3CCSC3=O)cn2)c1C (stereo not given)	TTR transcr act 13.6 | TTR inh HuH7 inactive | TTR up confirm inactive
CC(CCCCCCCCC(=O)O)N(CCO)C(=O)OC(C)(C)C (stereo not given)	TTR transcr act 10.4 | TTR inh HuH7 inactive | TTR up confirm inactive
O=C(COC(=O)COc1cccc(C(F)(F)F)c1)Nc1ccc(N2CCOCC2)cc1	none
Cc1cc(C)c(C(=O)CC(=O)c2cccnc2)c(C)c1	TTR transcr act 15 | TTR inh HuH7 inactive | TTR up confirm inactive
COc1ccc(CC(=O)NC2CCCCN(Cc3ccc(Cl)cc3)C2=O)cc1OC (stereo not given)	none
O=C(CCl)NNC(=O)c1c(O)c2ccccc2[nH]c1=O	none
CCOc1ccccc1CNC(=O)C1CCN(c2nn3c(=O)cc(C)nc3s2)CC1	none
COCCN1C(=O)COc2ccccc2C1C(=O)Nc1ccc2c(c1)OCCO2 (stereo not given)	none
COc1ccc2[nH]c3c(c2c1)CCN[C@]31C(=O)N(c2ccccc2)c2ccccc21	none
CCN=C1SC(C(=O)Nc2ccc(Cl)c(Cl)c2)CC(=O)N1CC (stereo not given)	TTR transcr act 20 | TTR inh HuH7 inactive | TTR up confirm inactive
CCOc1ccc(S(=O)(=O)NCc2ccc(OC)cc2)c2cccnc12	none
CN(C)c1cccc(-c2cnc(N3CCC(C(N)=O)CC3)nc2)c1	none
COc1ccc(CC(C)Nc2cccc(SC)c2)cc1 (stereo not given)	none
CC(O)(c1ccccc1)c1nc(-c2cccc(C(=O)O)c2)cs1 (stereo not given)	none
O=C(CSc1nnc(Cc2ccccc2)o1)N1CCc2ccccc21	none
COc1ccc(C(=O)Nc2cccc([N+](=O)[O-])c2)cc1Br	TTR transcr act 15 | TTR inh HuH7 inactive | TTR up confirm inactive
COc1ccc(C(=O)Nc2cc(C(=O)O)cc(C(=O)O)c2)cc1Cl	none
CCOc1cc(CCNC(=O)c2cc(-c3ccccc3)c(N3CCOCC3)s2)ccc1OC	none
CCC(CO)Oc1cc(NCc2ccncc2)c2ncn(C(C)C)c2c1 (stereo not given)	none
Cc1cc(NC(=O)Nc2cccc(F)c2)n(-c2ccccc2)n1	none
Cc1cccc(NC(=O)C2CC3CCC2C3)c1C (stereo not given)	none
COc1ccc(NC(=O)Cn2c(=O)n(CC3CCCO3)c(=O)c3ccccc32)c(OC)c1 (stereo not given)	none
CN1C[C@H]2CON(C)[C@H]2C[C@H]1c1cccc(N2CCOCC2)c1	none
CC1CCN(c2nc(-c3ccco3)c3c(c2C#N)CC(C)(C)OC3)CC1	none
CCN=C1SC(C(=O)Nc2cc(Cl)cc(Cl)c2)CC(=O)N1CC (stereo not given)	none
CCc1ccc(Oc2c(Cl)cnn(-c3ccc(C)cc3)c2=O)cc1	none
COc1ccc(S(=O)(=O)N(C)C[C@H]2Oc3cc(Br)ccc3S(=O)(=O)N([C@H](C)CO)C[C@H]2C)cc1	TTR transcr act 28.1 | TTR inh HuH7 inactive | TTR up confirm inactive
O=C(Cn1cnc2ccccc2c1=O)NCCC(=O)N1CCN(Cc2ccccc2)CC1	none
CC(=NCc1ccccc1)C1=C(O)COC1=O	none
O=C(O)c1cccc(Sc2cc(Cl)ccc2C(=O)O)c1	none
COc1cc(C(=O)N2C[C@H]3CC[C@H]2C3)ccc1OC1CCN(C(C)=O)CC1	none
COC(=O)C[C@@H]1CC[C@H](NC(=O)Nc2cccc(F)c2)[C@@H](CO)O1	none
CC(C)(C)NC(=O)CCCSc1nc2ccccc2s1	none
Cc1cc(NC(=O)CCCn2nc([N+](=O)[O-])cc2C)no1	none
COc1ccc(CNC(=O)CNC(=O)c2ccc(C(C)(C)C)cc2)cc1OC	TTR transcr act 13.0 | TTR inh HuH7 inactive | TTR up confirm inactive
CCCC[C@H]1C2CC(OC(=O)Nc3ccc(C(F)(F)F)cc3)C(C2)[C@H]2CCCCN21 (stereo not given in full)	none
COc1cc(Cl)c(C)cc1NC(=O)CC1SC(N2CCOCC2)=NC1=O (stereo not given)	none
Cc1cc(C)n2c(Nc3ccc4c(c3)OCCO4)c(CCc3ccccc3)nc2n1	none
Cc1c(-c2ccc(Cl)cc2)[n+](=O)c2c(n1[O-])CCCC2	none
CC(=O)c1cccc(Nc2nc(N3CCOCC3)nc(N3CCOCC3)n2)c1	none
O=C(OCC#CCSc1nnc(-c2ccc3ccccc3c2)o1)c1cccs1	none
COc1ccc(C2(C)NC(=O)N(CC(=O)N(c3ccccc3)C3CCS(=O)(=O)C3)C2=O)cc1 (stereo not given)	none
O=C(NCc1cccs1)O[C@H]1CC[C@@]23CCCN2C(=O)CCC[C@H]3C1	none
COc1cc2c(cc1OC)C(c1cccc(F)c1)CC(=O)N2 (stereo not given)	TTR transcr act 18 | TTR inh HuH7 inactive | TTR up confirm inactive

Screening data as filed in PubChem BioAssay.
